In the supplement of paper PMC8728848:
Only a selection was taken, and the strongest signals are over-represented in it overall.

How the values were obtained:
Test in all cases: glycan array binding signal (z-score within array); higher = stronger binding
Settings in all cases: glycan notation: IUPAC condensed, linker removed
[1] = target: Fuc(a1-2)Gal(b1-3)GlcNAc(b1-2)Man(a1-3)[Fuc(a1-2)Gal(b1-3)GlcNAc(b1-2)Man(a1-6)]Man(b1-4)GlcNAc(b1-4)GlcNAc
Procedure, shortened: (§1)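 The Consortium for Functional Glycomics database supplied 3228 glycan arrays, of which those lacking an available protein sequence were dropped. The binding signal, a within-array Z-score, was averaged across arrays of the same protein sequence and across linkers. Negative scores can be read as non-binding.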

[2] = target: Fuc(a1-2)Gal(b1-4)Glc
Procedure, shortened: as §1

[3] = target: Fuc(a1-2)Gal(b1-4)GlcNAc
Procedure, shortened: as §1

[4] = target: Fuc(a1-2)Gal(b1-4)GlcNAc6S
Procedure, shortened: as §1

[5] = target: Fuc(a1-2)[Gal(a1-3)]Gal
Procedure, shortened: as §1

[6] = target: Fuc(a1-2)[Gal(a1-3)]Gal(b1-4)Glc
Procedure, shortened: as §1

[7] = target: Fuc(a1-2)[Gal(a1-3)]Gal(b1-4)GlcNAc(b1-2)Man(a1-3)[Fuc(a1-2)[Gal(a1-3)]Gal(b1-4)GlcNAc(b1-2)Man(a1-6)]Man(b1-4)GlcNAc(b1-4)GlcNAc
Procedure, shortened: as §1

[8] = target: Fuc(a1-2)[GalNAc(b1-3)]Gal
Procedure, shortened: as §1

[9] = target: Fuc(a1-3)GlcNAc
Procedure, shortened: as §1

[10] = target: Fuc(a1-3)[Gal(b1-4)]GlcNAc
Procedure, shortened: as §1

[11] = target: Fuc(a1-3)[GalNAc(b1-4)]GlcNAc
Procedure, shortened: as §1

[12] = target: Fuc(b1-3)GlcNAc
Procedure, shortened: as §1

[13] = target: Gal(a1-2)Gal
Procedure, shortened: as §1

[14] = target: Gal(b1-3)[Fuc(a1-4)]GlcNAc(b1-2)Man(a1-3)[Gal(b1-3)[Fuc(a1-4)]GlcNAc(b1-2)Man(a1-6)]Man(b1-4)GlcNAc(b1-4)[Fuc(a1-6)]GlcNAc
Procedure, shortened: as §1

[15] = target: Gal(b1-4)GlcNAc(b1-3)Gal(b1-4)[Fuc(a1-3)]GlcNAc(b1-3)Gal(b1-4)[Fuc(a1-3)]GlcNAc
Procedure, shortened: as §1

[16] = target: Gal(b1-4)GlcNAc(b1-6)Gal(b1-4)GlcNAc(b1-6)GalNAc
Procedure, shortened: as §1

[17] = target: Gal(b1-4)GlcNAc(b1-6)GalNAc
Procedure, shortened: as §1

[18] = target: Gal(b1-4)GlcNAc(b1-6)[Gal(b1-3)]GalNAc
Procedure, shortened: as §1

[19] = target: Gal3S(b1-3)GalNAc
Procedure, shortened: as §1

[20] = target: Gal3S6S(b1-4)GlcNAc6S
Procedure, shortened: as §1

[21] = target: GalNAc(b1-4)GlcNAc
Procedure, shortened: as §1

[22] = target: Glc(a1-4)Glc
Procedure, shortened: as §1

[23] = target: Glc(b1-4)Glc
Procedure, shortened: as §1

[24] = target: GlcA(b1-3)Gal
Procedure, shortened: as §1

[25] = target: GlcNAc(a1-4)Gal(b1-4)GlcNAc(b1-3)Gal(b1-4)GlcNAc
Procedure, shortened: as §1

[26] = target: GlcNAc(b1-3)GalNAc
Procedure, shortened: as §1

[27] = target: GlcNAc(b1-6)GalNAc
Procedure, shortened: as §1

[28] = target: Neu5Ac(a2-3)Gal6S(b1-4)GlcNAc
Procedure, shortened: as §1

[29] = target: Neu5Ac(a2-6)Gal(b1-4)GlcNAc
Procedure, shortened: as §1

[30] = target: Neu5Ac(a2-8)Neu5Ac(a2-8)Neu5Ac(a2-3)Gal(b1-4)Glc
Procedure, shortened: as §1

[31] = target: Neu5Ac9Ac(a2-3)Gal(b1-4)GlcNAc
Procedure, shortened: as §1

B1: DC-ASPGR (Homo sapiens), CLC10_HUMAN (protein)
chain: LDQNSKFQRDLVTLRTDFSNFTSNTVAEIQALTSQGSSLEETIASLKAEVEGFKQERQAVHSEMLLRVQQLVQDLKKLTCQVATLNNNASTEGTCCPVNWVEHQDSCYWFSHSGMSWAEAEKYCQLKNAHLVVINSREEQNFVQKYLGSAYTWMGLSDPEGAWKWVDGTDYATGFQNWKPGQPDDWQGHGLGGGEDCAHFHPDGRWNDDVCQRPYHWVCEAGLGQTSQESHVEPKSCDKTHTCPPCPAPELLGGPSVFLFPPKPKDTLMISRTPEVTCVVVDVSHEDPEVKFNWYVDGVEVHNAKTKPREEQFNSTYRVVSVLTVLHQDWLNGKEYKCKVSNKGLPSSIEKTISKAKGQPREPQVYTLPPSQEEMTKNQVSLTCLVKGFYPSDIAVEWESNGQPENNYKTTPPVLDSDGSFFLYSRLTVDKSRWQEGNVFSCSVMHEALHNHYTQK
With B1 the “glycan array binding signal (z-score)” value [1] was -0.074, the “glycan array binding signal (z-score)” value [2] was -0.082 and the “glycan array binding signal (z-score)” value [3] was -0.165. The “glycan array binding signal (z-score)” value [4] was -0.177, the “glycan array binding signal (z-score)” value [5] was -0.287 and the “glycan array binding signal (z-score)” value [6] was -0.303. For the same binder, the “glycan array binding signal (z-score)” value [7] was -0.297, the “glycan array binding signal (z-score)” value [8] was 3.91 and the “glycan array binding signal (z-score)” value [9] was -0.256. The “glycan array binding signal (z-score)” value [10] was -0.246, the “glycan array binding signal (z-score)” value [11] was 2.36 and the “glycan array binding signal (z-score)” value [12] was -0.235. For the same binder, the “glycan array binding signal (z-score)” value [13] was -0.14, the “glycan array binding signal (z-score)” value [14] was -0.15 and the “glycan array binding signal (z-score)” value [15] was -0.197. For the same binder, the “glycan array binding signal (z-score)” value [16] was -0.298, the “glycan array binding signal (z-score)” value [17] was 3.86 and the “glycan array binding signal (z-score)” value [18] was -0.173. For the same binder, the “glycan array binding signal (z-score)” value [19] was -0.146, the “glycan array binding signal (z-score)” value [20] was -0.248 and the “glycan array binding signal (z-score)” value [21] was 2.66. The “glycan array binding signal (z-score)” value [22] was 5.49, the “glycan array binding signal (z-score)” value [23] was -0.27 and the “glycan array binding signal (z-score)” value [24] was -0.276. The “glycan array binding signal (z-score)” value [25] was -0.092, the “glycan array binding signal (z-score)” value [26] was -0.27 and the “glycan array binding signal (z-score)” value [27] was 4.28. For the same binder, the “glycan array binding signal (z-score)” value [28] was -0.179, the “glycan array binding signal (z-score)” value [29] was -0.236 and the “glycan array binding signal (z-score)” value [30] was -0.244. For the same binder, the “glycan array binding signal (z-score)” value [31] was -0.099.
